# Measured values: PubChem BioAssay AID1159580 (chemical genetic matrix, 2015)
# Values joined by “and” are separate entries in the source; they are usually repeats but may differ in a detail not shown here. Identical values can stand only once. Among all 5,500 compounds or so, about 2,000 (36%) were called active. Not shown: some 18% with an inconclusive outcome. The list shows a part of the results. Unmarked numbers belong to inactive results. Cut-off read from the data, not from the text of the source: active = normalized growth mostly below about 0.91 (no sharp cut-off); inconclusive = no clear call, values can overlap the other calls; inactive = mostly above about 0.92.
# Experiment: chemical genetic growth profiling, strain panel (AID 1159580);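 note: tested at 20 µM; growth read once vehicle control cultures reached saturation at 30 °C; 1 = growth at the plate median or of vehicle wells; lower values mean less growth of the strain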
# Conditions: S. cerevisiae deletion strains, growth OD
smiles,measurement,setting,value
N#Cc1ccc2c(c1)N(CCCN1CCC(O)CC1)c1ccccc1S2,normalized growth,"locus YAL013W, strain DEP1, hits give low values",1
same,normalized growth,"locus YAL021C, strain ccr4, hits give low values",1.01
same,normalized growth,"locus YAL026C, strain drs2, hits give low values",0.99
same,normalized growth,"locus YAL030W, strain snc1, hits give low values",0.999
same,normalized growth,"locus YBL061C, strain skt5, hits give low values",0.984
same,normalized growth,"locus YBR009C, strain hhf1, hits give low values",0.953
same,normalized growth,"locus YBR021W, strain FUR4, hits give low values",1
same,normalized growth,"locus YBR023C, strain chs3, hits give low values",0.982
same,normalized growth,"locus YBR171W, strain sec66, hits give low values",1
same,normalized growth,"locus YBR229C, strain ROT2, hits give low values",1.02
same,normalized growth,"locus YBR231C, strain swc5, hits give low values",0.994
same,normalized growth,"locus YBR279W, strain paf1, hits give low values",0.987
same,normalized growth,"locus YCL011C, strain gbp2, hits give low values",0.989
same,normalized growth,"locus YCL016C, strain dcc1, hits give low values",0.987
same,normalized growth,"locus YCL029C, strain bik1, hits give low values",1.03
same,normalized growth,"locus YCL061C, strain MRC1, hits give low values",0.992
same,normalized growth,"locus YCL069W, strain vba3, hits give low values",0.993
same,normalized growth,"locus YCR088W, strain abp1, hits give low values",0.996
same,normalized growth,"locus YDL005C, strain med2, hits give low values",0.991
same,normalized growth,"locus YDL035C, strain GPR1, hits give low values",1.01
same,normalized growth,"locus YDL040C, strain nat1, hits give low values",0.975
same,normalized growth,"locus YDL074C, strain BRE1, hits give low values",1
same,normalized growth,"locus YDL101C, strain DUN1, hits give low values",1
same,normalized growth,"locus YDL134C, strain PPH21, hits give low values",1.01
same,normalized growth,"locus YDL185W, strain tfp1, hits give low values",1.03
same,normalized growth,"locus YDL192W, strain arf1, hits give low values",1.03
same,normalized growth,"locus YDR001C, strain nth1, hits give low values",0.992
same,normalized growth,"locus YDR069C, strain doa4, hits give low values",0.995
same,normalized growth,"locus YDR101C, strain arx1, hits give low values",1.01
same,normalized growth,"locus YDR137W, strain rgp1, hits give low values",1.02
same,normalized growth,"locus YDR150W, strain NUM1, hits give low values",0.999
same,normalized growth,"locus YDR159W, strain sac3, hits give low values",0.979
same,normalized growth,"locus YDR162C, strain NBP2, hits give low values",1.02
same,normalized growth,"locus YDR195W, strain ref2",1
same,normalized growth,"locus YDR297W, strain sur2, hits give low values",0.99
same,normalized growth,"locus YDR318W, strain mcm21, hits give low values",1.02
same,normalized growth,"locus YDR334W, strain swr1, hits give low values",0.996
same,normalized growth,"locus YDR335W, strain msn5, hits give low values",0.996
same,normalized growth,"locus YDR388W, hits give low values",1.03
same,normalized growth,"locus YDR392W, strain spt3, hits give low values",0.72 (active)
same,normalized growth,"locus YDR502C, strain sam2, hits give low values",1.01
same,normalized growth,"locus YEL003W, strain gim4, hits give low values",1
same,normalized growth,"locus YEL037C, strain rad23, hits give low values",0.996
same,normalized growth,"locus YEL061C, strain CIN8 (second series), hits give low values",0.994
same,normalized growth,"locus YEL061C, strain CIN8, hits give low values",1
same,normalized growth,"locus YER015W, strain faa2, hits give low values",1
same,normalized growth,"locus YER016W, strain bim1, hits give low values",0.996
same,normalized growth,"locus YER110C, hits give low values",1.02
same,normalized growth,"locus YER111C, strain swi4, hits give low values",0.984
same,normalized growth,"locus YER155C, strain BEM2 (second series), hits give low values",0.912
same,normalized growth,"locus YER155C, strain BEM2, hits give low values",1
same,normalized growth,"locus YER167W, strain BCK2, hits give low values",1.01
same,normalized growth,"locus YFR010W, strain ubp6, hits give low values",0.999
same,normalized growth,"locus YGL078C, strain dbp3, hits give low values",1.01
same,normalized growth,"locus YGL086W, strain mad1, hits give low values",1.02
same,normalized growth,"locus YGL167C, strain pmr1, hits give low values",0.995
same,normalized growth,"locus YGL173C, strain kem1, hits give low values",0.991
same,normalized growth,"locus YGL227W, strain vid30, hits give low values",0.996
same,normalized growth,"locus YGL240W, strain doc1, hits give low values",0.97
same,normalized growth,"locus YGL248W, strain PDE1, hits give low values",1.01
same,normalized growth,"locus YGL253W, strain hxk2, hits give low values",0.991
same,normalized growth,"locus YGR078C, strain PAC10, hits give low values",0.998
same,normalized growth,"locus YGR135W, strain pre9, hits give low values",1.01
same,normalized growth,"locus YGR229C, strain SMI1, hits give low values",1
same,normalized growth,"locus YGR252W, strain gcn5, hits give low values",1.01
same,normalized growth,"locus YHR013C, strain ard1, hits give low values",0.897
same,normalized growth,"locus YHR027C, strain rpn1, hits give low values",0.997
same,normalized growth,"locus YHR030C, strain SLT2, hits give low values",1.01 and 1.03
same,normalized growth,"locus YHR079C, strain IRE1 (second series), hits give low values",1.02
same,normalized growth,"locus YHR079C, strain IRE1, hits give low values",1.04
same,normalized growth,"locus YHR094C, strain hxt1, hits give low values",1.02
same,normalized growth,"locus YHR129C, strain ARP1, hits give low values",1
same,normalized growth,"locus YHR142W, strain chs7, hits give low values",0.997
same,normalized growth,"locus YHR200W, strain rpn10, hits give low values",1.02
same,normalized growth,"locus YIL066C, strain RNR3, hits give low values",1.01
same,normalized growth,"locus YIL073C, strain SPO22, hits give low values",1.03
same,normalized growth,"locus YIL125W, strain kgd1, hits give low values",1.03
same,normalized growth,"locus YIR030C, strain dcg1, hits give low values",1.03
same,normalized growth,"locus YJL092W, strain hpr5, hits give low values",1
same,normalized growth,"locus YJL095W, strain BCK1 (second series), hits give low values",0.988
same,normalized growth,"locus YJL095W, strain BCK1, hits give low values",0.983 and 1.04
same,normalized growth,"locus YJL115W, strain asf1, hits give low values",0.994
same,normalized growth,"locus YJL129C, strain trk1, hits give low values",0.994
same,normalized growth,"locus YJL134W, strain LCB3, hits give low values",1
same,normalized growth,"locus YJL154C, strain vps35, hits give low values",0.987
same,normalized growth,"locus YJL164C, strain tpk1, hits give low values",0.992
same,normalized growth,"locus YJL166W, strain qcr8, hits give low values",0.997
same,normalized growth,"locus YJL168C, strain set2, hits give low values",1.02
same,normalized growth,"locus YJL187C, strain SWE1 (second series), hits give low values",1.01
same,normalized growth,"locus YJL187C, strain SWE1, hits give low values",0.998
same,normalized growth,"locus YJR043C, strain POL32, hits give low values",1.01
same,normalized growth,"locus YJR066W, strain TOR1, hits give low values",0.955
